These results are taken from PubChem BioAssay (NCI).

Compounds without any hit were thinned out: in the full panel of roughly 83,000, 20% have a hit.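 Single-concentration screen, 48 h exposure, 96-well plates. Endpoint: percent growth. Below 10 = active.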 Unmarked numbers belong to inactive results. Calls of active or inactive are those of the source.

Among the test systems are NCI-H23 lung; NCI-H322M lung; HOP-62 NSCLC; NCI-H460 lung; HOP-92 NSCLC; NCI-H522 lung; 786-0 renal; COLO 205 colon; A549/ATCC NSCLC; NCI-H226 lung.
Common to all, as to assay: NCI-60 one-dose screen, 48 h (100 = growth as untreated, 0 = no growth, -100 = all killed)
Common to all, as to settings: 10 µM

Consider `N#C/C(=C\c1ccc(N(c2ccccc2)c2ccccc2)cc1)C(N)=O`, for which the growth is 55.9% in the assay with NCI-H23 lung; 92.9% in the assay on NCI-H322M lung; 48.9% with HOP-62 NSCLC; 5.51% (active) in the assay with NCI-H460 lung; 75.5% with HOP-92 NSCLC; 74.5% in the assay with NCI-H522 lung. Besides, the figures for the growth with 786-0 renal and in the assay with COLO 205 colon were 53.9% and 19.7%, respectively.

For the compound `COC(=O)c1c(C(=O)OC)c2n(c1C)[C@@H]([C@@H](C)[C@H]1CC[C@H]3[C@@H]4CCC5=CC(=O)CC[C@]5(C)[C@H]4CC[C@]13C)SC2`, the growth with NCI-H23 lung was 25%; in the assay on HOP-62 NSCLC, 64.1%; in the assay on NCI-H460 lung, 25.1%; in the assay on HOP-92 NSCLC it was 26.3%; with NCI-H522 lung, 23.1%; with A549/ATCC NSCLC, 37.1%. The growth in the assay with 786-0 renal is 73.4%; in the assay with COLO 205 colon, 16%.

Consider `C[C@H]1[C@H](C)CC[C@]2(COC(=O)CCC(=O)NCC#CCN3CCNCC3)CC[C@]3(C)C(=CC[C@@H]4[C@@]5(C)CCCNC(C)(C)[C@@H]5CC[C@]43C)[C@H]12`, for which the growth with NCI-H226 lung is 75.6%; in the assay with NCI-H322M lung, 77.2%; with HOP-62 NSCLC it was 60.8%; in the assay on NCI-H460 lung it was 9.64% (active); in the assay on HOP-92 NSCLC it was 14.4%; in the assay on NCI-H522 lung, 59%. Besides, the growth in the assay on A549/ATCC NSCLC is 51.6%; with 786-0 renal, 55.1%; with COLO 205 colon, -76.9% (active).

Regarding `O=C(c1ccc(Cl)cc1)C1[C@H](c2ccc(Br)cc2)[C@@H](c2ccccc2)NC12C(=O)Nc1ccc(Br)cc12` (stereo not given in full), the growth in the assay on NCI-H23 lung was -92.7% (active); in the assay with NCI-H322M lung, -59.3% (active); in the assay on HOP-62 NSCLC it was -80.3% (active); with NCI-H460 lung, -62.5% (active); in the assay on HOP-92 NSCLC, -72.7% (active); in the assay with NCI-H522 lung it was -82% (active). Further, the growth with A549/ATCC NSCLC was -51.5% (active); in the assay with 786-0 renal it was -80.4% (active); with COLO 205 colon, -88.2% (active).

`Nc1cccnc1/C=N/NC(=S)NCCNC(=O)c1ccc(-n2nc(-c3ccccc3O)nc2-c2ccccc2O)cc1`: the growth with NCI-H23 lung was -1.31% (active); in the assay on NCI-H322M lung, 19.3%; with HOP-62 NSCLC, 22.1%; with NCI-H460 lung it was 37.6%; in the assay with HOP-92 NSCLC it was -2.21% (active); in the assay on NCI-H522 lung it was 4.39% (active). Moreover, the growth with A549/ATCC NSCLC was 15%; in the assay with 786-0 renal it was -1.51% (active); with COLO 205 colon, 15.1%.

Consider `O=C1NC(=NC23CC4CC(CC(C4)C2)C3)N/C1=C\c1ccc2ncoc2c1`, for which the growth with NCI-H23 lung is -49.7% (active); in the assay on HOP-62 NSCLC, 13.2%; in the assay on NCI-H460 lung it was 13.7%; in the assay on HOP-92 NSCLC, 15.3%; in the assay on NCI-H522 lung, -17.3% (active); in the assay on A549/ATCC NSCLC, 10%. Besides, the growth in the assay with 786-0 renal is 14.4%; in the assay with COLO 205 colon, -34.4% (active).

Consider `Cc1ccc(C(=O)NCCCNc2nc(Nc3ccc(N4CCN(C)CC4)cc3)nc3ccsc23)cc1`, for which the growth in the assay on NCI-H23 lung was 53.4%; in the assay on NCI-H322M lung, 64.3%; in the assay with HOP-62 NSCLC, 73.7%; in the assay on NCI-H460 lung it was 49.2%; in the assay on HOP-92 NSCLC, 27.1%; in the assay on NCI-H522 lung it was 73.2%. Further, the growth was 54.5% with A549/ATCC NSCLC, -11.6% (active) in the assay with 786-0 renal and 32.7% in the assay on COLO 205 colon.

For the compound `Cc1noc2c(Cc3ccc([N+](=O)[O-])cc3)nn(CC(=O)N/N=C/c3ccc(Cl)cc3)c(=O)c12`, the growth in the assay on NCI-H23 lung was 57.9%; in the assay with NCI-H322M lung, 62.5%; in the assay with HOP-62 NSCLC, 16.9%; with NCI-H460 lung, 46.2%; with HOP-92 NSCLC, -20.2% (active); in the assay on NCI-H522 lung, 69.5%. The figures for the growth in the assay on A549/ATCC NSCLC, in the assay with 786-0 renal and in the assay with COLO 205 colon were 40.1%, -19.5% (active) and 79.3%, respectively.

Consider `[2H]C([2H])([2H])Oc1ccc2ncc(C#Cc3cncc(C(=O)Nc4ccc(CN5CCN(C)CC5)c(C(F)(F)F)c4)c3)n2n1`, for which the growth in the assay on NCI-H23 lung was -80.5% (active); in the assay on NCI-H322M lung, -98.9% (active); in the assay on HOP-62 NSCLC, -41% (active); in the assay on NCI-H460 lung it was 2.44% (active); in the assay with HOP-92 NSCLC, -66.6% (active); with NCI-H522 lung, -40.4% (active). Moreover, the growth in the assay with A549/ATCC NSCLC is -33% (active); in the assay with 786-0 renal, -28.6% (active); in the assay on COLO 205 colon it was -62.2% (active).

Take `O=C(Nc1ccncc1)c1ccc(-n2c(=O)[nH]c3ccccc3c2=O)cc1`: the growth is 80.1% in the assay with NCI-H23 lung; 99% with HOP-62 NSCLC; 110% in the assay on NCI-H460 lung; 77.1% with HOP-92 NSCLC; 84.9% in the assay with NCI-H522 lung; 106% in the assay with A549/ATCC NSCLC. The results for the growth in the assay on 786-0 renal and in the assay with COLO 205 colon were 94.2% and 102%, respectively.

Consider `C/C(=C\c1ccc(O)cc1O)c1ccc2ccc(O)cc2[o+]1`, for which the growth with NCI-H23 lung was 45.8%; in the assay on HOP-62 NSCLC, 54.9%; in the assay with NCI-H460 lung it was 56.8%; in the assay with HOP-92 NSCLC, 83.8%; with NCI-H522 lung it was 55%; with A549/ATCC NSCLC it was 91.9%. For the same compound, the figures for the growth in the assay with 786-0 renal and in the assay on COLO 205 colon were 52.9% and 116%, respectively.

On to `COc1ccc(C(=O)/C=C/c2ccc(Cl)c(C(F)(F)F)c2)cc1S(N)(=O)=O`, for which the growth is -86.5% (active) with NCI-H23 lung; -100% (active) in the assay with NCI-H322M lung; -84% (active) with HOP-62 NSCLC; -79.2% (active) in the assay on NCI-H460 lung; -68.8% (active) in the assay on HOP-92 NSCLC; -83.2% (active) in the assay on NCI-H522 lung. Besides, the results for the growth with A549/ATCC NSCLC, with 786-0 renal and in the assay with COLO 205 colon were -78.1% (active), -85.6% (active) and -71.5% (active), respectively.

In the case of `COc1ccc([C@H]2C(C(=O)c3ccc(Cl)cc3)C3(N[C@@H]2c2ccccc2)C(=O)Nc2ccc(Cl)cc23)cc1` (stereo not given in full), the growth was -56.2% (active) in the assay on NCI-H23 lung; 20% with NCI-H322M lung; -57.2% (active) in the assay on HOP-62 NSCLC; -11.7% (active) in the assay on NCI-H460 lung; -26.7% (active) with HOP-92 NSCLC; -1.74% (active) in the assay on NCI-H522 lung. In addition, the growth was 18.2% in the assay with A549/ATCC NSCLC, -12% (active) in the assay with 786-0 renal and -89.5% (active) in the assay on COLO 205 colon.

As to `COC1CC(Cn2cc(COc3ccc4ccc(=O)oc4c3)nn2)C(OCc2ccccc2)C(OCc2ccccc2)C1OCc1ccccc1` (stereo not given), the growth with NCI-H23 lung is 95.1%; in the assay with NCI-H322M lung, 106%; in the assay on HOP-62 NSCLC it was 98.9%; in the assay on NCI-H460 lung it was 113%; in the assay on HOP-92 NSCLC, 80.3%; in the assay with NCI-H522 lung, 92.4%. Further, the growth is 92.3% in the assay with A549/ATCC NSCLC, 102% in the assay on 786-0 renal and 121% in the assay on COLO 205 colon.

On to `COc1ccc(CN2[C@H](C(=O)NCCCCCCC(=O)NO)Cc3c([nH]c4ccccc34)[C@H]2C2CC2)cc1`, for which the growth in the assay on NCI-H23 lung is -17.5% (active); with NCI-H322M lung, 9.54% (active); in the assay with HOP-62 NSCLC, 14%; in the assay with NCI-H460 lung, 6.41% (active); in the assay on HOP-92 NSCLC it was -24.5% (active); in the assay with NCI-H522 lung it was -44.6% (active). Further, the growth was 17.3% in the assay on A549/ATCC NSCLC, 17.4% in the assay on 786-0 renal and -94.8% (active) with COLO 205 colon.
